Common to all, as to experiment: NCI-60 one-dose screen, 48 h (100 = growth as untreated, 0 = no growth, -100 = all killed)
Assay [1] concerns HCT-15 colon. To be noted: 10 µM unless noted.
Assay [2] relates to HT29 colon. To be noted: 10 µM unless noted.
For assay [3], the system named is SNB-75 CNS. Particulars: 10 µM unless noted.
Assay [4] has as its system SNB-19 CNS. Particulars: 10 µM unless noted.
Assay [5] concerns U251 CNS. To be noted: 10 µM unless noted.
The subject of assay [6] is PC-3 prostate. Particulars: 10 µM unless noted.
Assay [7] has as its system SK-MEL-5 melanoma. Particulars: 10 µM unless noted.
The test system of assay [8] is UACC-62 melanoma. To be noted: 10 µM unless noted.
Assay [9] deals with LOX IMVI melanoma. Particulars: 10 µM.
Assay [10] concerns SK-MEL-28 melanoma. To be noted: 10 µM unless noted.

Compounds without any hit were thinned out: in the full panel of roughly 83,000, 20% have a hit.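 A percent growth of 40 corresponds to 60% growth inhibition; 0 means no net growth; -100 means all cells died. Active threshold: below 10.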 Values without a mark were called inactive. Activity calls are given as the source filed them.

Turning to `CC(C)(C)CC(C)(C)c1ccc(OCCOCCSC(=N)N)cc1`, the growth was 0.972% (active) in assay [1]; -7.31% (active) in [2]; 74.8% in assay [3]; 73.6% in assay [4]; 35.9% in assay [5]; 42.6% in [6]. Besides, the growth in assay [7] was -70.2% (active); in [8] it was 75.7%; in [9] it was -81% (active); in assay [10], -57.1% (active).
Consider `c1csc(-c2[nH]nc3c2CCc2ccccc2-3)c1`, for which the growth in assay [1] is 30.7%; in assay [2], 92.4%; in assay [3], 55.6%; in [4], 70.3%; in [5], 78.1%; in assay [6], 81.7%. Moreover, the growth in assay [7] is 84.8%; in assay [8], 90%; in assay [9] it was 97.5%; in [10] it was 104%.
`CC(O)C(O)C(O)C(O)C(O)C(=O)NNc1ccccc1` (stereo not drawn): the growth is 78.6% in assay [1]; 104% in assay [2]; 82.6% in assay [3]; 97.1% in assay [4]; 97.6% in assay [5]; 86.3% in assay [6]. Besides, the growth in assay [7] is 107%; in assay [8] it was 30.5%; in assay [9] it was 48.1%; in [10], 103%.
In the case of `COc1ccc2nc3cc(Cl)ccc3c(NCCCCCN3CCCCC3)c2c1`, the growth in assay [1] was -32.2% (active); in assay [2], -41.3% (active); in assay [3] it was -98.1% (active); in assay [4], 2.99% (active); in assay [5] it was -74.5% (active); in [6], -45.3% (active). In addition, the growth in assay [7] is -96.9% (active); in assay [8] it was -67.9% (active); in assay [9] it was -80.4% (active); in [10], -79.9% (active).
Turning to `Oc1ccc(Br)cc1Sc1cc(Br)ccc1O`, the growth in [1] was 36.6%; in assay [2] it was 116%; in assay [3], 59.4%; in assay [4] it was 41.3%; in assay [5], 46.9%; in assay [6], 65.4%. For the same compound, the growth in assay [7] was 2.54% (active); in assay [8], 7.3% (active); in assay [9] it was 43.6%; in assay [10], 38.9%.
On to `Cc1onc(-c2ccccc2)c1C(=O)N/N=C/c1cc(Cl)cc(Cl)c1O`, for which the growth in assay [1] was 25.6%; in assay [2] it was 42.2%; in assay [3], 61.4%; in assay [4], 43.8%; in assay [5], 25%; in assay [6], 46.2%. Besides, the growth is 9.32% (active) in [7], 10.9% in assay [8], 11.2% in [9] and 51.3% in [10].
For `COc1cc(-c2ccc(-[n+]3nc(-c4ccc([N+](=O)[O-])cc4)nn3-c3ccc([N+](=O)[O-])cc3)c(OC)c2)ccc1-[n+]1nc(-c2ccc([N+](=O)[O-])cc2)nn1-c1ccc([N+](=O)[O-])cc1`, the growth in assay [1] is 29.7%; in [2], -6.65% (active); in assay [3] it was -35.8% (active); in assay [4], 40.8%; in assay [5] it was 43.9%; in [6], 47.9%. In addition, the growth in assay [7] was 47.4%; in [8], 85.9%; in assay [9], -75.5% (active); in assay [10], 73.1%.
As for `COC(=O)Nc1nc2ccc(C3(c4ccc(F)cc4)OCCO3)cc2[nH]1`, the growth is 25.9% in assay [1]; 0.785% (active) in [2]; 10.3% in assay [3]; 89.1% in assay [4]; 13.9% in assay [5]; 14.8% in assay [6]. Also, the growth in [7] is 21.2%; in assay [8], 53.3%; in [9], 45.2%; in assay [10] it was 48.1%.
Regarding `Cc1ccccc1NC(=O)Cc1csc2[n+]1C(=O)/C(=C/c1ccc([N+](=O)[O-])cc1)S2`, the growth in assay [1] is 100%; in assay [2] it was 113%; in assay [3], 80.9%; in assay [4], 102%; in assay [5], 92.2%; in assay [6], 85.9%. Also, the growth in assay [7] is 94.3%; in assay [8], 88.2%; in assay [9], 86.6%; in assay [10] it was 95.8%.
In the case of `Cc1cc(C(=C2C=CC(=Nc3ccccc3)C=C2)c2ccc(Nc3ccccc3)cc2)ccc1N`, the growth is -31.7% (active) in assay [1]; -75.4% (active) in [2]; -74.6% (active) in [3]; -55.4% (active) in [4]; -97.4% (active) in assay [5]; -60.4% (active) in assay [6]. In addition, the growth in [7] is -95.9% (active); in [8] it was -65.6% (active); in [9], -93.8% (active); in [10], -82.3% (active).
As for `CCOc1ccc(C(C[N+](=O)[O-])Sc2ccccc2N)cc1` (stereo not drawn), the growth in assay [1] was -11.3% (active); in [2] it was -49.7% (active); in assay [3] it was 61.3%; in [4] it was 46.2%; in [5], 9.82% (active); in assay [6] it was 10.7%. The growth is 40.9% in assay [7], 64.6% in [8] and -36.4% (active) in [10].
`Cc1nc([N+](=O)[O-])c(Sc2nncc(-c3ccccc3)n2)n1C`: the growth was 68% in assay [1]; 84.5% in assay [2]; 76.6% in assay [3]; 116% in assay [4]; 79.4% in [5]; 98.1% in assay [6]. The growth is 96% in assay [7], 82.2% in assay [8], 82.2% in assay [9] and 89.1% in assay [10].
Consider `COC(=O)c1ccc(=O)c2nc3/c(=C/O)c(O)cc(=O)c3[nH]c12`, for which the growth in assay [1] was 10.1%; in [2] it was 29.4%; in assay [3], 12.6%; in [4], 11.6%; in assay [5], 7.56% (active); in assay [6], 30.5%. The growth is 22% in [7], -3.09% (active) in assay [8], 19% in assay [9] and 34.2% in [10].
`CC[n+]1ccc(Nc2ccc(NC(=O)c3ccc(Nc4cc[n+](CC)c5ccc([N+](=O)[O-])cc45)cc3)cc2)cc1`: the growth in assay [1] was 96.2%; in assay [2], 57.1%; in [3], 98.4%; in [4], 71.6%; in [5], 62.5%; in [6], 54.2%. Moreover, the growth in [7] is 65.7%; in [8] it was 79.4%; in [9], 85.7%; in assay [10] it was 90.3%.
`Nc1ccc(-c2ccc(N)c(S(=O)(=O)O)c2)cc1S(=O)(=O)O`: the growth in assay [1] was 118%; in assay [2], 109%; in assay [3], 83.1%; in assay [4], 101%; in assay [5] it was 115%; in [6], 101%. In addition, the growth in assay [7] was 111%; in assay [9] it was 94.4%; in assay [10], 119%.

The values above are taken from PubChem BioAssay (NCI).
